Experiment [1] has as its target Sphingosine kinase 1 (Homo sapiens) (UniProt Q9NYA1). As to conditions: at 1 µM.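 Note: mean SPHK1 inhibition value reported from the GSK PKIS kinase panel screen.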
The target of experiment [2] is T1, Sphingosine kinase 2 (Homo sapiens) (UniProt Q9NRA0).
T1 sequence (whole entry): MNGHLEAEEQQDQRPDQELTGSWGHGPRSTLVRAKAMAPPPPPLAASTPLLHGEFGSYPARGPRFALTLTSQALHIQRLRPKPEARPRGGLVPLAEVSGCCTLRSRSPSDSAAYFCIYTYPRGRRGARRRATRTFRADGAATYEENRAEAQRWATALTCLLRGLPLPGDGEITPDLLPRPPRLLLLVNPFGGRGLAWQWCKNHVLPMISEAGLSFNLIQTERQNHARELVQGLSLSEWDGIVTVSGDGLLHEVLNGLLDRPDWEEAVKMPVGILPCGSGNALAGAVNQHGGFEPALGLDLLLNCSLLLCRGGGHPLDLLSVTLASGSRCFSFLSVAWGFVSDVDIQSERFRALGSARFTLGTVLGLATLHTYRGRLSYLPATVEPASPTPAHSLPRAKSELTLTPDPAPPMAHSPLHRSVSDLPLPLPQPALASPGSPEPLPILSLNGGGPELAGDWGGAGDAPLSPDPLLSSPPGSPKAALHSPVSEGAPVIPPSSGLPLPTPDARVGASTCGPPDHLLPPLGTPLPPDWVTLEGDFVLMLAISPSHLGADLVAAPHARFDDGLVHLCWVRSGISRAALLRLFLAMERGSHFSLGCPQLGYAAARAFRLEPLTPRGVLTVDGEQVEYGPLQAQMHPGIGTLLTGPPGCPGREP
The note with it: at 0.1 µM.

Experiment [3] concerns the target T1, Sphingosine kinase 2 (Homo sapiens). As to conditions: at 1 µM.
The target in experiment [4] is Casein kinase II subunit alpha (Homo sapiens) (UniProt P68400). As to conditions: at 0.1 µM.
Casein kinase II subunit alpha (Homo sapiens), sequence (P68400 whole entry, looked up): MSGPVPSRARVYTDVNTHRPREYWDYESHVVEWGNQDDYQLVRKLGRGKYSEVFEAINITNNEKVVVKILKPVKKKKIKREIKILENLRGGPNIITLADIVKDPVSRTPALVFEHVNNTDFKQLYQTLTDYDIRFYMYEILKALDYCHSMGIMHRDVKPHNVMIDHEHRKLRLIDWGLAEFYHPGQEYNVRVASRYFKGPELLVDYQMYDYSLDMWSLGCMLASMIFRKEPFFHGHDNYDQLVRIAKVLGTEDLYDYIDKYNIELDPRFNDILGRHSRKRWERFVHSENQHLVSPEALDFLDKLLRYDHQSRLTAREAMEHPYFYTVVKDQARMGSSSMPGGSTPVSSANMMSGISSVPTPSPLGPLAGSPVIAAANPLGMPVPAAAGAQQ
Experiment [5] has the same target. As to conditions: at 1 µM.
Experiment [6] has as its target T2, Inhibitor of nuclear factor kappa-B kinase subunit alpha (Homo sapiens) (UniProt O15111).
T2 sequence (whole entry): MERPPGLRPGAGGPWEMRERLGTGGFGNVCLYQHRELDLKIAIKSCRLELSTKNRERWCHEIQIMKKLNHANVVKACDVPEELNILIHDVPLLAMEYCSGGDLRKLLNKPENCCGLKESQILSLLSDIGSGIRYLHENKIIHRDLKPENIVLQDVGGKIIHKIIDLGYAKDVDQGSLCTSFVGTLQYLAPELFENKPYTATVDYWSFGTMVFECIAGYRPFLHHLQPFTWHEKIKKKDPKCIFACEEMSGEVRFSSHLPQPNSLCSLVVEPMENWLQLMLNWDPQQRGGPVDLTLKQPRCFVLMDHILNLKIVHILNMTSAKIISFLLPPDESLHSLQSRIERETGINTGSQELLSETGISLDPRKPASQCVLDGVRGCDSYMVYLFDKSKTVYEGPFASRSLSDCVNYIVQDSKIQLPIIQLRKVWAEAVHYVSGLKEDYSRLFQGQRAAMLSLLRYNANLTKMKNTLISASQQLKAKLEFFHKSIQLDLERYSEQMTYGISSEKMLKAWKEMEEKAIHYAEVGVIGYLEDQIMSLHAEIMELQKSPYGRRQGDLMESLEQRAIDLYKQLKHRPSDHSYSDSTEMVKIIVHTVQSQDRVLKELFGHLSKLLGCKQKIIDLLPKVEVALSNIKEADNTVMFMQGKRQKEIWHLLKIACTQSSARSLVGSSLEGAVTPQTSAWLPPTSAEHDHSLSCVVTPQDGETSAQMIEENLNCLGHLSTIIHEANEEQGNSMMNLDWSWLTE
As to conditions: at 0.1 µM.

In experiment [7] the target is T2, Inhibitor of nuclear factor kappa-B kinase subunit alpha (Homo sapiens). The note with it: at 1 µM.
For experiment [8], the target named is T3, Inhibitor of nuclear factor kappa-B kinase subunit beta (Homo sapiens) (UniProt O14920).
T3 sequence (whole entry): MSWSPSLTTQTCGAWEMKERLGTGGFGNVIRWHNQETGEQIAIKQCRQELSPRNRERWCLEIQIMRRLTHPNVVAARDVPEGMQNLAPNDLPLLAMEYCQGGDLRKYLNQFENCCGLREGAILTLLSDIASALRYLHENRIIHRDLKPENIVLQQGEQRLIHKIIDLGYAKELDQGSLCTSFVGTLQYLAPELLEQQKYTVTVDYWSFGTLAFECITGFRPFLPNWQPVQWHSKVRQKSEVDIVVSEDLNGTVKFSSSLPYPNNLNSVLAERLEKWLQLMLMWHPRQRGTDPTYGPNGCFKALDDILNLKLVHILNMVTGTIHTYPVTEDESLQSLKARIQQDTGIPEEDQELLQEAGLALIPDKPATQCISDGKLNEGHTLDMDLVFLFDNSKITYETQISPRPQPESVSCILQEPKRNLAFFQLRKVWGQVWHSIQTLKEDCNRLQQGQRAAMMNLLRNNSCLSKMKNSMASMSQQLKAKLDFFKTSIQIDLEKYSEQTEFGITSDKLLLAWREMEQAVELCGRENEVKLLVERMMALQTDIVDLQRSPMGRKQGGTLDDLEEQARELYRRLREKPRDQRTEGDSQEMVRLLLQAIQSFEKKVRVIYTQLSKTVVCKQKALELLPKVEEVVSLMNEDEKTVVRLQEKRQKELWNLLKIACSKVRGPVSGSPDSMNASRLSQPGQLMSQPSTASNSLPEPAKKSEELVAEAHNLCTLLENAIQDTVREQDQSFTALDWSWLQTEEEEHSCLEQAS
The note with it: at 0.1 µM.

The target of experiment [9] is T3, Inhibitor of nuclear factor kappa-B kinase subunit beta (Homo sapiens). As to conditions: at 1 µM.
For experiment [10], the target named is T4, Inhibitor of nuclear factor kappa-B kinase subunit epsilon (Homo sapiens) (UniProt Q14164).
T4 sequence (whole entry): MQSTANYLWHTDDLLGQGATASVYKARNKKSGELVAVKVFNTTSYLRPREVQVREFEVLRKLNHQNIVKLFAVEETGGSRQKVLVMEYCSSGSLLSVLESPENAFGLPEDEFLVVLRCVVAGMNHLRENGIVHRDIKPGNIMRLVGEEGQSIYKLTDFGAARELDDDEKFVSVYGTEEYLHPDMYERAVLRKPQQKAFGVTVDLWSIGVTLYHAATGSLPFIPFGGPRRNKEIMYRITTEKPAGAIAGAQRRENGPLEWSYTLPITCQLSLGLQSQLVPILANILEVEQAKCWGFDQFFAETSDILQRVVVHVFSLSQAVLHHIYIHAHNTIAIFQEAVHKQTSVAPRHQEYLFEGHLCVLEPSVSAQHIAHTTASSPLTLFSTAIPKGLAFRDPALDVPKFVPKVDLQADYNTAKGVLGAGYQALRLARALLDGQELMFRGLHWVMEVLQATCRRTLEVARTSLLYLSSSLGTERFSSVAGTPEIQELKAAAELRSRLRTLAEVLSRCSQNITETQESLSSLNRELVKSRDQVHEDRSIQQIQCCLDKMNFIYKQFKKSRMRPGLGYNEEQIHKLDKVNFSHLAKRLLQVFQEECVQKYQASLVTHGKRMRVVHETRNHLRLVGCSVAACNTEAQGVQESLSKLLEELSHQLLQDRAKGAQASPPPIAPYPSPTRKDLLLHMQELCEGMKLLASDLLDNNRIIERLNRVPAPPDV
As to conditions: at 0.1 µM.

Experiment [11] deals with T4, Inhibitor of nuclear factor kappa-B kinase subunit epsilon (Homo sapiens). The note with it: at 1 µM.
For experiment [12], the target named is T5, Serine/threonine-protein kinase Nek1 (Homo sapiens) (UniProt Q96PY6).
T5 sequence (whole entry): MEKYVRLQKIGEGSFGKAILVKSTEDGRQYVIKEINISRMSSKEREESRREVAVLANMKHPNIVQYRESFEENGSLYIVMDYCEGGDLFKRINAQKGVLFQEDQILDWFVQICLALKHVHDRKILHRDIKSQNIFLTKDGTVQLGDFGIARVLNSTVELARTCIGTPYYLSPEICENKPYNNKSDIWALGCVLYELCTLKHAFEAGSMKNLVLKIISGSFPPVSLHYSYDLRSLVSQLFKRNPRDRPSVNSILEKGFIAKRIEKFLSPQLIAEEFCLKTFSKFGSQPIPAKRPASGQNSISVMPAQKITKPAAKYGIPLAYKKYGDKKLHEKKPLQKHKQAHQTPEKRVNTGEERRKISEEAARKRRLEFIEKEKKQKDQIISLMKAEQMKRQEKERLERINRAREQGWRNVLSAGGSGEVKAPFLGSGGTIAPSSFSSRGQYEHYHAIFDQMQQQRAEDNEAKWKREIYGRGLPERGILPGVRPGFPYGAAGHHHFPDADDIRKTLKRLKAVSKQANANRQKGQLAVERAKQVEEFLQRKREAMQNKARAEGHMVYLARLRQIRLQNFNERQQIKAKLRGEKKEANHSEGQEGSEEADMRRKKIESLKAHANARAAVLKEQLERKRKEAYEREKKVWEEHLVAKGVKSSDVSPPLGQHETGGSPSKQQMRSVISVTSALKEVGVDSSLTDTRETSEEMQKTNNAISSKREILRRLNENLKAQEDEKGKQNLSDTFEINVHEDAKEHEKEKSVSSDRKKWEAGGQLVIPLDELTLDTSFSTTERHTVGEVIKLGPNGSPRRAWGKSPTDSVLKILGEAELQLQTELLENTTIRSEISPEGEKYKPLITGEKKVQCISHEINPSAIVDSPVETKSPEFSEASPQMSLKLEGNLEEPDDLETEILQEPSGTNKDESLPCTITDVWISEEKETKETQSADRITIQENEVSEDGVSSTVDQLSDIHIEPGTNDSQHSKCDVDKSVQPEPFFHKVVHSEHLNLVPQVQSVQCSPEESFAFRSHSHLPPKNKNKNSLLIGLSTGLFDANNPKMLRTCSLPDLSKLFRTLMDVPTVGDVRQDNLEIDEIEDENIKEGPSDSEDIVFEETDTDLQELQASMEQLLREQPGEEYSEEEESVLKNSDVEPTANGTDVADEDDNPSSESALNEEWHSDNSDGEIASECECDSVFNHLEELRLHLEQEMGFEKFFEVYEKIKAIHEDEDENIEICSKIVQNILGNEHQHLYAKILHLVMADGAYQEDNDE
As to conditions: at 0.1 µM.

The target of experiment [13] is T5, Serine/threonine-protein kinase Nek1 (Homo sapiens). As to conditions: at 1 µM.
The target of experiment [14] is T6, Serine/threonine-protein kinase Nek2 (Homo sapiens) (UniProt P51955).
T6 sequence (whole entry): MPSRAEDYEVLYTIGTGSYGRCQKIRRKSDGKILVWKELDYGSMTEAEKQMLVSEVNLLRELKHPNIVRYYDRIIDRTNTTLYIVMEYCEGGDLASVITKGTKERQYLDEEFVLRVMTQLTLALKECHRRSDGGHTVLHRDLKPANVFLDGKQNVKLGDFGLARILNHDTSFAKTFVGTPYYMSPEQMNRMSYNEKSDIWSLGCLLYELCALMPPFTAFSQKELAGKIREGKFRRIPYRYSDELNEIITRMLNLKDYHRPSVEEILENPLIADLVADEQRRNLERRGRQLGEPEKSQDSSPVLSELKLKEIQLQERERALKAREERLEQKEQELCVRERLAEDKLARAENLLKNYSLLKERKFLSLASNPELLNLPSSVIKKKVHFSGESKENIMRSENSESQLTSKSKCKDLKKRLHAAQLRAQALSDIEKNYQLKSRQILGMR
The note with it: at 0.1 µM.

The target of experiment [15] is T6, Serine/threonine-protein kinase Nek2 (Homo sapiens). As to conditions: at 1 µM.
Experiment [16] deals with Serine/threonine-protein kinase Nek6 (Homo sapiens) (UniProt Q9HC98). As to conditions: at 0.1 µM.
Serine/threonine-protein kinase Nek6 (Homo sapiens), sequence (Q9HC98 whole entry): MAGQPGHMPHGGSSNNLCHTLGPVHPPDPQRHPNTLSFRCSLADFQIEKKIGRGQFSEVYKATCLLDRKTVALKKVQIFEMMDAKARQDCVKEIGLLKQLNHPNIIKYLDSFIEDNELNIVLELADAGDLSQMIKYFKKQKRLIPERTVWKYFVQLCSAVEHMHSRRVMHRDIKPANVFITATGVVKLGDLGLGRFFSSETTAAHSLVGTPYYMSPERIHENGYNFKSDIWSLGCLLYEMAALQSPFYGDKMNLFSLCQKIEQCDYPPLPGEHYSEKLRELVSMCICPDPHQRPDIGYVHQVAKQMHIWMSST
Experiment [17] has the same target. As to conditions: at 1 µM.
The target in experiment [18] is Serine/threonine-protein kinase Nek7 (Homo sapiens) (UniProt Q8TDX7). The note with it: at 0.1 µM.
Serine/threonine-protein kinase Nek7 (Homo sapiens), sequence (Q8TDX7 whole entry, looked up): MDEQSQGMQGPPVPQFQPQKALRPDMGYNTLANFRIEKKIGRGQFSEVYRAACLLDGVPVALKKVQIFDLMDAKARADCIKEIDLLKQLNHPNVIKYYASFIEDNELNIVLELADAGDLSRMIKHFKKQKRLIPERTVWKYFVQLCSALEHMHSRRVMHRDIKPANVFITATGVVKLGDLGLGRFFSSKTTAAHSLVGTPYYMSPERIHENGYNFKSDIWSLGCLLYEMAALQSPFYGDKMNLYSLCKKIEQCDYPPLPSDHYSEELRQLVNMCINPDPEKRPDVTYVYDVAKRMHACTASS
Experiment [19] shares this target. The note with it: at 1 µM.
Experiment [20] concerns the target T7, Serine/threonine-protein kinase Nek9 (Homo sapiens) (UniProt Q8TD19).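 Note: reported value is the mean percent inhibition of NEK9.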
T7 sequence (whole entry): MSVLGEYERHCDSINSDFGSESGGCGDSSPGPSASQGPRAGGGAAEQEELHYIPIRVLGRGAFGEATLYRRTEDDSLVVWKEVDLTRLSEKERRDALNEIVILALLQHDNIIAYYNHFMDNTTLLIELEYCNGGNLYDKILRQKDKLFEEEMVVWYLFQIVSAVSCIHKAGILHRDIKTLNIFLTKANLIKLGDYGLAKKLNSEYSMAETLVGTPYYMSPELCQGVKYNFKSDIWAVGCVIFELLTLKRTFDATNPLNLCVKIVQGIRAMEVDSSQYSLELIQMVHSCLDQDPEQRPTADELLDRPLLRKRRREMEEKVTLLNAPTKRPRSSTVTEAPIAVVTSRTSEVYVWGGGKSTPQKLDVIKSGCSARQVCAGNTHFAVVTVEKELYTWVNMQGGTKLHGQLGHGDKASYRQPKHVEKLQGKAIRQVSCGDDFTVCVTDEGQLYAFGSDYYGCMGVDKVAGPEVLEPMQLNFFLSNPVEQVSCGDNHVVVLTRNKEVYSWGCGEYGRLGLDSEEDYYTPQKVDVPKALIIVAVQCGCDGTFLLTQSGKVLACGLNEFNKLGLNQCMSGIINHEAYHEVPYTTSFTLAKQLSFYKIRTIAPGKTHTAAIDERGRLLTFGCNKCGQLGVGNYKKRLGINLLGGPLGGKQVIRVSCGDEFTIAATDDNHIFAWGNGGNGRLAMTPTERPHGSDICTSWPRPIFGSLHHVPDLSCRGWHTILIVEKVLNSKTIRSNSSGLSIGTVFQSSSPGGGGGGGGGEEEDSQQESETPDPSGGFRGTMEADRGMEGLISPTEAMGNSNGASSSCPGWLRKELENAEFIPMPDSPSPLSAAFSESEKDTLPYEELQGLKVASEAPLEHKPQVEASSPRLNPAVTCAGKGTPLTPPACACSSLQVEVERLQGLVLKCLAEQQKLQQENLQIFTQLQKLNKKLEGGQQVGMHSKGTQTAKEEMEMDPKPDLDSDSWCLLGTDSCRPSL
As to conditions: at 0.1 µM.

A word on the inhibition: it is the relative decrease from the control value, in per cent.

Sphingosine kinase 1 (Homo sapiens), sequence (Q9NYA1 whole entry): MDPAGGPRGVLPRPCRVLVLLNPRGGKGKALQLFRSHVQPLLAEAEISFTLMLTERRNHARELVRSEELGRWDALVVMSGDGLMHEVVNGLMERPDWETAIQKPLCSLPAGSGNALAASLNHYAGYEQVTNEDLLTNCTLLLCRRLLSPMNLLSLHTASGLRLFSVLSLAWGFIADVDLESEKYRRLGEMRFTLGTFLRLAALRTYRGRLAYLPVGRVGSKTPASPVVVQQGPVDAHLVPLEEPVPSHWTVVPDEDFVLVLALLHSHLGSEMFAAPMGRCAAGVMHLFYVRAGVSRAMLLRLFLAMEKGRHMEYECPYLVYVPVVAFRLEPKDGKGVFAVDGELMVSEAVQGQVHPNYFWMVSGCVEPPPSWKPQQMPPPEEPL

As for `O=C(O[C@H]1CN[C@H](C#Cc2cc3ncnc(Nc4ccc5c(cnn5Cc5ccccc5)c4)c3s2)C1)N1CCOCC1`, the inhibition in experiment [1] was -0.72%; in experiment [2] it was 0.71%; in [3] it was -0.03%; in experiment [4], -2.6%; in [5] it was 1.05%; in experiment [6], 1.12%. The inhibition in experiment [7] is -2.78%; in experiment [8] it was -1.3%; in [9], -0.9%; in [10], -7.28%; in [11] it was 2.35%; in experiment [12], 1.14%. For the same compound, the inhibition in experiment [13] was -0.05%; in experiment [14] it was 0.17%; in experiment [15] it was 0.04%; in [16], -0.55%; in experiment [17], 1.2%; in experiment [18] it was -1.22%. For the same compound, the inhibition was 1.45% in experiment [19] and -1.71% in experiment [20].

The record behind these values is ChEMBL document CHEMBL1961873, “Compounds: GSK PKIS; Assays: Nanosyn kinase panel” (2012).
